# Values joined by “and” are separate entries in the source; they are usually repeats but may differ in a detail not shown here. Identical values can stand only once. About 6,000 (1.7%) of roughly 350,000 compounds were called active. Not shown: some 5% with an inconclusive outcome. Rule as the data show it: active = CPE inhibition above about 20% (passing the limit was not always enough); inconclusive = no clear call, values can overlap the other calls; tested in BHK-21 cells. This excerpt belongs to a sample that is enriched for actives. Some compounds were tested as several samples or in several runs, with calls that do not always agree.
# Assay: protection of cells from dengue 2 killing – plate reader, single concentration, primary screen (AID 651640);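 also: 0% = median of neutral control wells and 100% = median of positive control wells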
# Conditions: DENV2-infected cells, cytopathic effect rescue, at 9.99 µM, stronger effect = higher value
row,SMILES,CPE inhibition
1,N#C[C@H]1N[C@H](CO)[C@H]1c1ccc(-c2cccc(F)c2)cc1,3.16% (inactive)
2,Cc1cccc(-c2ccc([C@H]3[C@H](CO)N4CCCCN(S(=O)(=O)c5cn(C)cn5)C[C@@H]34)cc2)c1,-11.9% (inactive)
3,COc1cccc(S(=O)(=O)N[C@H]2CC[C@H](CC(=O)NC3CCC3)O[C@H]2CO)c1,-5.34% (inactive)
4,O=C(NCc1ccncc1)c1cccc(NS(=O)(=O)c2ccc(F)c(F)c2)c1,41.4% (active)
5,O=C(CN1CCC(NC(=O)Nc2ccccc2)CC1)Nc1cccc([N+](=O)[O-])c1,-9.16% (inactive)
6,CN1c2ccc(-c3ccc(F)cc3)cc2[C@@H]2[C@@H](CCN2S(=O)(=O)c2ccc(F)cc2)[C@@H]1CO,-22.1% (inactive)
7,C[C@@H]1CN([C@H](C)CO)C(=O)c2cc(NC(=O)NC3CCCCC3)ccc2O[C@H]1CN(C)C(=O)Nc1ccccc1,1% (inactive)
8,Cc1ccccc1OCCC(=O)OCC(=O)NC(C)c1ccccc1 (stereo unspecified),4.9% (inactive)
9,Cc1ccc2c(c1)NC(=O)[C@@]1(C)[C@@H](c3ccccc3)[C@H]3COc4ccc(Cl)cc4[C@@H]3N1C2=O,82.7% (active)
10,O=S(=O)(c1ccc(F)cc1)N1CCCCN2[C@H](C1)[C@H](c1ccc(C3=CCCCC3)cc1)[C@@H]2CO,-4.44% (inactive)
11,Cc1noc(C)c1CCC(=O)N1CCCC(CO)(Cc2ccccc2)C1 (stereo unspecified),7.18% (inactive)
12,CNC(=O)C[C@@H]1CC[C@@H]2[C@@H](COc3ccc(NC(=O)Cc4cccs4)cc3C(=O)N2C)O1,-1.22% (inactive)
13,COc1ccc(N(CC(=O)N/N=C/c2cccs2)S(=O)(=O)c2ccc(OC)c(OC)c2)cc1,6.81% (inactive)
14,COc1ccc(-c2cc(NC=O)c3ncc(-c4cccc(C(=O)N(C)C)c4)n3c2)c(OC)c1,-8.87% (inactive)
15,CCC(=O)N1CC2(C1)CN(Cc1cc(F)ccc1F)[C@@H](CO)c1[nH]c3cc(OC)ccc3c12,47.6% (active)
16,COC(=O)CN1C(=O)[C@H]2[C@@H](/C=C/c3ccccc3)N3C(=O)CN(CC4CC4)C(=O)[C@@]3(Cc3ccccc3)[C@H]2C1=O,51% (active)
17,COCC#Cc1cnc2c(c1)C(=O)N([C@H](C)CO)C[C@H](C)[C@H](CN(C)C(=O)Cc1cccnc1)O2,-4.96% (inactive)
18,O=C(C[C@@H]1C=C[C@@H](NS(=O)(=O)c2ccc(F)cc2)[C@@H](CO)O1)NCCN1CCCCC1,-0.229% (inactive)
19,COc1cccc(NC(=O)N[C@@H]2CC[C@H](CC(=O)Nc3ccccc3)O[C@@H]2CO)c1,3.12% (inactive)
20,CCCN1C[C@H](C)[C@H](OC)CN(C)C(=O)c2cc(NC(=O)C3CCOCC3)ccc2OC[C@@H]1C,-12% (inactive)
21,C[C@H](CO)N1C[C@H](C)[C@@H](CN(C)CC2CC2)Oc2ccc(NC(=O)Nc3ccccc3)cc2CC1=O,7.45% (inactive)
22,Cn1cnc(CCNC(=O)C[C@H]2CC[C@H]3[C@@H](COC[C@H](O)CN3C(=O)C3CCCC3)O2)c1,-0.992% (inactive)

row,SMILES,CPE inhibition
1,O=C(C[C@H]1CC[C@@H]2[C@H](COC[C@H](O)CN2C(=O)c2ccc3c(c2)OCO3)O1)NC1CCC1,2.16% (inactive)
2,C=CCOc1ccccc1CNn1c(C)n[nH]c1=S,25.4% (active)
3,C[C@@H]1CN([C@H](C)CO)C(=O)c2cc(NC(=O)CCCCCC(=O)Nc3ccccc3N)ccc2O[C@@H]1CN(C)Cc1ccncc1,-1.11% (inactive)
4,C[C@@H]1CCCCO[C@H](CN(C)C(=O)NC2CCCCC2)[C@H](C)CN([C@@H](C)CO)C(=O)c2cc(NC(=O)Nc3ccc(F)cc3)ccc2O1,3.1% (inactive)
5,O=C(N[C@@H]1C=C[C@@H](CC(=O)N2CCOCC2)O[C@H]1CO)c1ccccn1,-8.41% (inactive)
6,CN1OC[C@@H]2CN(C(=O)c3ccc(-c4ccccc4)cc3)[C@H](c3ccc(-c4cccc(F)c4)cc3)C[C@@H]21,-4.1% (inactive)
7,CN1C(=O)c2cc(NC(=O)C3CC3)ccc2OC[C@@H]2O[C@@H](CC(=O)NCC3CCCCC3)CC[C@@H]21,-7.29% (inactive)
8,C[C@@H]1CN([C@@H](C)CO)C(=O)c2c(c3ccccc3n2C)-c2ccccc2CO[C@H]1CN(C)Cc1cccc(C(=O)O)c1,8.1% (inactive)
9,C[C@H](CO)N1C[C@H](C)[C@@H](CN(C)Cc2ccccn2)Oc2ncc(C3=CCCC3)cc2C1=O,49.6% (active)
10,C[C@H]1CN([C@@H](C)CO)C(=O)c2cc(Br)cnc2O[C@H]1CN(C)CC1CCCC1,7.93% (inactive)
11,C[C@H]1CN([C@@H](C)CO)C(=O)c2cccc(NC(=O)Nc3ccc(F)cc3)c2O[C@@H]1CN(C)C(=O)Nc1ccc2c(c1)OCO2,-3.44% (inactive)
12,O=C(C[C@H]1CC[C@H]2[C@@H](COC[C@@H](O)CN2Cc2ccccc2)O1)N[C@@H]1CCN(Cc2ccccc2)C1,17.9% (inactive)
13,COC(=O)[C@]12CCCCC=C1N(Cc1ccc3c(c1)OCO3)C(=O)[C@H](CC(=O)N1CCOCC1)C2,8.62% (inactive)
14,CCOc1ccc(C(=O)Nc2ccc(S(=O)(=O)Nc3cc(C)on3)cc2)cc1,1.57% (inactive)
15,COc1ccc(CNC(=O)C[C@H]2C[C@H](C(=O)N3CCOCC3)[C@@]3(CCC4CCCC4)c4[nH]c5ccc(Cl)cc5c4CCN3C2=O)cc1OC,0.122% (inactive)
16,O=C(NC[C@@H]1[C@H](c2ccccc2)[C@H](CO)N1CC1CCCC1)c1cccnc1,54.5% (active)
17,CC(C)(C)[C@H]1C=C(C(=O)NCc2ccccc2)O[C@@H](OCc2ccc(CO)cc2)C1,51.1% (active) and -3.51% (inactive)
18,O=S(=O)(c1ccccc1)N1CCCCN2[C@@H](CO)[C@H](c3ccc(C#Cc4cccnc4)cc3)[C@@H]2C1,17.6% (inactive)
19,CC(C)NC(=O)N(C)C[C@H]1Oc2cc(-c3cncnc3)ccc2S(=O)(=O)N([C@@H](C)CO)C[C@H]1C,12.5% (inactive)
20,O=C(Cc1ccccc1)N1C[C@H]2[C@@H](c3ccccc31)[C@H](CO)N2C(=O)C1CCOCC1,2% (inactive)
21,COc1ccc(NC(=O)N(C)C[C@H]2Oc3c(NC(=O)Nc4cccc5ccccc45)cccc3C(=O)N([C@H](C)CO)C[C@@H]2C)cc1,15.2% (inactive)
22,O=C(Cc1ccncc1)Nc1ccc2c(c1)[C@@H]1C[C@H](CC(=O)N3CCCCC3)O[C@H](CO)[C@@H]1O2,-1.67% (inactive)

row,SMILES,CPE inhibition
1,CCCNC(=O)N1C[C@@H](O)COC[C@H]2O[C@@H](CC(=O)NCCCN3CCOCC3)CC[C@@H]21,-1.62% (inactive)
2,O=C(C[C@H]1CC[C@H](NC(=O)CCN2CCCCC2)[C@@H](CO)O1)Nc1ccccc1,-7.71% (inactive)
3,O=C(C[C@@H]1CC[C@H](NC(=O)C2CCOCC2)[C@@H](CO)O1)Nc1ccccc1,6.72% (inactive)
4,CCOC(=O)C1=CC[C@@H](c2ccccc2)N(S(=O)(=O)c2ccc(C)cc2)[C@H]1c1cccc(OC)c1,-3.53% (inactive)
5,C[C@H](CO)N1C[C@H](C)[C@@H](CN(C)Cc2cncnc2)Oc2cc(-c3ccccc3)ccc2S1(=O)=O,-3.98% (inactive)
6,CC1CC(C)(C)NC(=S)N1CCC(=O)N1CCN(Cc2ccccc2)CC1 (stereo unspecified),16.6% (inactive)
7,CCO[C@H]1OC(C(=O)Nc2ccccc2)=C[C@@H](C2CC2)[C@@H]1CCCO,-12.3% (inactive)
8,CC(Oc1ccccc1)C(=O)Nc1c2c(nn1-c1ccccc1)CS(=O)C2 (stereo unspecified),2.29% (inactive)
9,CC=Cc1ccc2n(c1=O)C[C@@H]1[C@@H](CO)[C@H](C(=O)NC3CCCC3)[C@H]2N1C(=O)c1cnccn1 (mixture of isomers),2.52% (inactive)
10,CNC[C@@H]1Oc2cc(C#CC3CCCC3)ccc2S(=O)(=O)N([C@@H](C)CO)C[C@@H]1C,3.46% (inactive)
11,C[C@@H]1CN([C@@H](C)CO)C(=O)c2cc(NC(=O)Cc3ccccc3)ccc2O[C@@H]1CN(C)CC1CCCCC1,2.75% (inactive)
12,O=C(NCc1ccccc1)C1=C[C@@H](C2CCCCC2)C[C@@H](OCc2ccc(CO)cc2)O1,-6.36% (inactive) and 1.63% (inactive)
13,O=C(C[C@@H]1CC[C@@H]2[C@H](COC[C@H](O)CN2C(=O)Cc2ccccc2)O1)NC1CCC1,34.4% (active)
14,OC[C@H]1[C@H](c2ccc(-c3cccc(F)c3)cc2)[C@@H]2CN(Cc3cncnc3)CCCCN12,58.8% (active)
15,COc1cccc(S(=O)(=O)N2CCCCN3[C@H](CO)[C@H](c4ccc(C#CC5CC5)cc4)[C@H]3C2)c1,-34.9% (inactive)
16,CC(C)NC(=O)N(C)C[C@H]1Oc2c(NC(=O)Nc3ccc(F)cc3)cccc2C(=O)N([C@@H](C)CO)C[C@@H]1C,10.9% (inactive)
17,C[C@H](CO)N1C[C@H](C)[C@@H](CN(C)S(=O)(=O)c2cn(C)cn2)OCCCC[C@H](C)Oc2ccc(NC(=O)Cc3ccccc3)cc2C1=O,123% (active)
18,C[C@H](CO)N1C[C@H](C)[C@H](CN(C)Cc2ccc(C(F)(F)F)cc2)Oc2ccc(NC(=O)CCCCCC(=O)Nc3ccccc3N)cc2CC1=O,30.6% (active)
19,C[C@@H]1CCCCO[C@@H](CN(C)C(=O)Cc2ccccc2)[C@H](C)CN([C@H](C)CO)C(=O)c2cc(NC(=O)Cc3ccccc3)ccc2O1,13.3% (inactive)
20,CC(C)[C@@H](C)/C=C/[C@@H](C)[C@H]1CC[C@@H]2[C@]1(C)CCC1[C@]23C=C[C@]2(C[C@@H](O)CC[C@]12C)N(c1ccc([N+](=O)[O-])cn1)O3 (stereo partly specified),-2.89% (inactive)
21,Cc1ccc(S(=O)(=O)N(C)C[C@H]2OCc3ccccc3-c3ccccc3C(=O)N([C@@H](C)CO)C[C@@H]2C)cc1,0.795% (inactive)
22,CCCNC(=O)N1[C@@H]2CNC[C@H]1C2c1ccc(-c2ccccc2)cc1 (stereo partly specified),-5.46% (inactive) and 6.08% (inactive)
